Shown are actives, neighbours in structure and some others; about 19% of the full set was active somewhere.
TDP1 cell CPT: growth inhibition of DT40 Tdp1-/-;hTDP1 cells with camptothecin (screen for TDP1 inhibitors). chicken DT40 Tdp1-/-;hTDP1 cells + 20 nM CPT, ATP luminescence, 48 h. Potency, µM (highest dose often 46.2 µM), inactives show at the highest dose activity change, negative = growth inhibition, actives largely listed as inhibitors. 420,000 compounds, 12% hits; note: potency is the fitted concentration of half-maximal effect; % is set by controls: 0 for no effect and ±100 for the full control effect; nearly all actives have a fitted effect of over 55% in size
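Chicken DT40 Tdp1-/- cells stably complemented with human TDP1 were seeded at 400 cells/well in medium containing 20 nM camptothecin, exposed to pin-transferred compounds, and grown at 37 °C for at least 48 hr. Viability was read as ATP luminescence.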
HepG2 viability: counter-screen for TGF-b inhibitors: cytotoxicity in HepG2 cells; Potency, µM (doses to about 46.1 µM), without a hit: at the highest dose activity change, negative = cytotoxicity, hits mostly cytotoxic; 410,000 compounds, 0.76% hits; HepG2 CAGA-GFP viability, ATP luminescence, 18 h; note: potency is the fitted concentration of half-maximal effect
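CellTiter-Glo luminescence gave cytotoxicity after 18 hours at 37 degrees C. The cells were HepG2 CAGA-GFP in 1% FBS DMEM, stimulated with 500 pg/mL TGF-beta after compound addition. %Activity was normalised to no-cell wells (complete cell-killing) and DMSO (no toxicity), and curves were fitted and classified.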
S-ASM inh: human S-ASM enzyme inhibition. AID 504937. 340,000 compounds, 0.006% hits. P17405. Potency, µM (titrated, usually from 57.5 µM), inactives show top-dose activity change, negative = inhibition, actives largely listed as inhibitors. placental ASM, HMU-PC fluorogenic substrate, 60 min; note: potency is the fitted concentration of half-maximal effect
Target sequence (P17405 47-631 limits assumed): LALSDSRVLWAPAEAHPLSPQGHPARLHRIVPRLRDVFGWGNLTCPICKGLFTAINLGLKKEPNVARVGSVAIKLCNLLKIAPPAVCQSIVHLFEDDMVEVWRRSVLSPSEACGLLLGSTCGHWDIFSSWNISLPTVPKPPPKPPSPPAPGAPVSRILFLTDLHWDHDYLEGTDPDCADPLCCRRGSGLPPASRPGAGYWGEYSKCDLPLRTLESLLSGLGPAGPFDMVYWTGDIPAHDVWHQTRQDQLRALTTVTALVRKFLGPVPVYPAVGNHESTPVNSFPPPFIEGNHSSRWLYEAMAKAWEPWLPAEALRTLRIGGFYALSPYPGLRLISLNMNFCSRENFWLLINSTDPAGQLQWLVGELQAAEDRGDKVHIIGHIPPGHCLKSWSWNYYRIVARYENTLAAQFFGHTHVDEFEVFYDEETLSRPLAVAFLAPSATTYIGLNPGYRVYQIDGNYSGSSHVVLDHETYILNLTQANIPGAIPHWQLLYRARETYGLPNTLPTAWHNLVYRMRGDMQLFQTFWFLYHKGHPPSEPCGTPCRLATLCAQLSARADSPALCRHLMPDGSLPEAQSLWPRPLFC
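HMU-PC0 cleavage (9 uM final) by human placental ASM, 60 min at 37 °C following 10 min compound exposure at RT; stopped at pH 10, fluorescence Ex 386/Em 447 nm.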
TGFb SMAD3 inh: TGF-b pathway inhibition | 410,000 compounds, 1.2% hits | Potency, µM (series often up to 46.1 µM), for the others: at the highest dose activity, negative = inhibition, actives largely listed as inhibitors | HepG2 CAGA-GFP TGF-b/SMAD3 reporter, GFP fluorescence, 18 h; TGF-beta stimulated, 500 pg/mL final | AID 588855; note: potency is the fitted concentration of half-maximal effect; % is set by controls: 0 for no effect and ±100 for the full control effect; nearly all actives have a fitted effect of over 65% in size
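First, reporter cells (HEPG2 CAGA-GFP) rested 2 h at 37 degrees C. Next, compounds were pinned in and TGF-beta added to 500 pg/mL final. After 18 h, GFP was imaged per cell and summed per well.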
IL-1B inflam inh: inhibitors of inflammasome signaling (IL-1 beta secretion); THP-1 LPS/ATP IL-1B secretion, AlphaLISA, 16 h; stronger effect = lower value; AID 743279; 360,000 compounds, 4.7% hits; activity change, % at 57.5 µM; in the data active = activity change below about -50%; inconclusive = mostly about -30% to -49%; note: % is set by controls: 0 for no effect and ±100 for the full control effect
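Secreted IL-1B measured by AlphaLISA bead assay after 16 h compound exposure of THP-1 cells; compounds (final up to 57.5 uM) added 1 h before LPS (250 ng/mL) and ATP (1.25 mM) stimulation; lower signal means less secretion.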
DT40 TDP1 no CPT: qHTS for Inhibitors of human tyrosyl-DNA phosphodiesterase 1 (TDP1): qHTS in cells in absence of CPT; DT40 Tdp1-/- hTDP1 cells, no CPT, ATP luminescence, 48 h; Potency, µM (doses to about 46.2 µM), for inactives: at the top dose activity change, negative = growth inhibition, hits mostly inhibitors; 420,000 compounds, 15% hits; AID 686978, 2013; note: potency is the fitted concentration of half-maximal effect; % is set by controls: 0 for no effect and ±100 for the full control effect; nearly all actives have a fitted effect of over 55% in size
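A cellular qHTS used chicken DT40 cells lacking endogenous Tdp1 but carrying stably transfected human TDP1. Compounds were applied without camptothecin, and cell growth kinetics were judged by ATP-dependent luminescence after ≥48 hr.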
The depositor's hits bear a star; ? = inconclusive; . = not tested or not shown. Unless noted, calls come from the whole dose curve; as a rule, active = well fitted curve in the direction sought with a large enough effect; inconclusive = small, poorly fitted or top-dose-only effect, or another doubt; inactive = no such curve, though single readings can be large; an effect the other way counts as inactive or inconclusive.

SMILES	TDP1 cell CPT	HepG2 viability	S-ASM inh	TGFb SMAD3 inh	IL-1B inflam inh	DT40 TDP1 no CPT
S=C(c1ccc(N2CCCC2)cc1)N1CCCCC1	16.4µM*	-61.5%	-0.2%	0.0%	-18.5	18.4µM*
COC(=O)[C@H]1C[C@@]2(O)CN(S(=O)(=O)c3ccc(C)cc3)C[C@@]2(OC(=O)NCc2ccco2)C[C@H]1C(=O)OC	-16.7%	5.5%	.	4.5%	-21.5	-22.4%
CCC1CCCCN1CCCNC(=O)C1CC(=O)N(CCc2ccccc2)C1 (stereo unspecified)	-21.2%	-3.6%	1.3%	5.2%	10.7	25.7%
CCOc1ccc2nc(SCC3CC3(Cl)Cl)[nH]c2c1 (stereo unspecified)	?	11.9%	-3.5%	-24.3%	-61.9*	18.4µM*
CC1CCN(C(=O)c2ccc3c(c2NCCO)C(=O)c2ccccc2C3=O)CC1	23.1µM*	-9.4%	-12.8%	?	-22.9	18.4µM*
COc1ccc(Cl)cc1NC(=O)CSc1nc(-c2ccco2)cc(C(F)(F)F)n1	18.4µM*	-7.4%	.	?	.	16.4µM*
Cc1noc(C)c1S(=O)(=O)N1CCCC(C(=O)NCCC2=CCCCC2)C1 (stereo unspecified)	?	7.4%	1.4%	-5.8%	13.8	16.4µM*
COc1ccc(-c2csc(NC(=O)c3c(OC)cccc3OC)n2)cc1	-29.5%	14.1µM*	4.1%	4.8%	-17.8	?
CN(C)c1ccc(CNC(=O)CCc2ccc(S(=O)(=O)N3CCCCCC3)cc2)cc1	?	-15.5%	1.3%	6.3%	-64.4*	14.6µM*
COc1ccc(OC)c(NC(=O)CN(Cc2ccc(F)cc2)C2CCCCC2)c1	?	-0.1%	-8.1%	?	-17.6	16.4µM*
CC1CCC2(CC1)NC(=O)N(CC(=O)N1c3ccccc3CC1C)C2=O (stereo unspecified)	?	-2.9%	3.7%	1.8%	-2.7	-13.3%
O=C1C(=Cc2ccc(Cl)cc2)CCc2ccccc21	20.6µM*	-39.5%	.	-16.5%	-8.8	?
CCN(C(=O)C(C)N1C(=O)/C(=C/c2cccs2)SC1=S)C1CCS(=O)(=O)C1 (stereo unspecified)	?	-32.6%	0.9%	?	-9.8	?
NC(=O)C1CCCN(C(=O)CNC(=O)C23CC4CC(CC(C4)C2)C3)C1 (stereo unspecified)	-10.8%	-27.4%	-1.8%	-2.0%	2.6	-0.4%
O=C(CCc1ccccc1)Nc1nnc(-c2ccc3c(c2)OCCO3)o1	-29.2%	-32.2%	-3.8%	-8.1%	9.1	-28.2%
COc1cc(OC)c(N(C)C(=O)c2c(C)oc3ncnc(N4CCCCC4)c23)cc1Cl	?	-25.1%	.	-24.4%	.	16.4µM*
C/C(=N\O)c1ncc(C(F)(F)F)cc1Cl	4.1%	8.0%	8.0%	-6.5%	-13.2	-4.3%
O=C(CC12CC3CC(CC(C3)C1)C2)NCC(=O)OCc1cc(=O)oc2ccc3ccccc3c12	?	7.0%	199.8%	-10.3%	-9.0	18.4µM*
COc1ccc(Nc2ncnc3c2c(-c2ccccc2)cn3-c2ccc(C)c(Cl)c2)cc1OC	-2.1%	2.3%	.	-0.6%	.	-12.0%
Cc1ccc(NC(=O)c2cc(N3C(=O)C=CC3=O)ccc2N2CCOCC2)cc1	0.82µM*	-45.3%	-2.1%	-11.7%	-62.8*	2.31µM*
COc1ccc(-c2ccc([C@H]3[C@H]4C=CC[C@@H](C)[C@@H]4C(=O)N3Cc3ccccc3)c(F)c2)cc1	?	-23.5%	-4.3%	?	-2.9	20.6µM*
Cc1ccc(/C=N/NC(=O)c2ccc(-c3ccccc3)cc2)o1	-3.5%	1.1%	9.3%	10.6%	-8.2	?
CCCCNC(=O)Cn1c(SCc2cccc(F)c2)nc2ccncc21	?	-9.2%	.	-10.8%	.	?
COc1ccc(S(=O)(=O)N2CCCCC2)cc1NC(=O)CN(Cc1ccco1)Cc1ccco1	?	5.3%	6.6%	?	-50.5*	?
CCOc1ccccc1C(=O)N/N=C/c1coc2ccc(C)cc2c1=O	18.4µM*	-2.9%	-1.6%	0.0%	85.1	?
